# Laboratory results: publication PMC7862700, “An all-to-all approach to the identification of sequence-specific readers for epigenetic DNA modifications on cytosine”
# What was measured:
# Assay in all cases: DAPPL (digital affinity profiling via proximity ligation, sequencing); 10 mM Tris-HCl pH 7.5, 50 mM NaCl, 1 mM DTT, 4% glycerol, room temperature, 30 min; GST-TFs on glutathione beads, 16-mer random dsDNA library, 0.1% formaldehyde crosslink after washing; high values mean tight binding
# FLI1 = biological target: T1, FLI1 (Homo sapiens, UniProt Q01543 1-452); conditions: protein: recombinant; tags: N-terminal GST; dsDNA, one strand shown
# T1 sequence: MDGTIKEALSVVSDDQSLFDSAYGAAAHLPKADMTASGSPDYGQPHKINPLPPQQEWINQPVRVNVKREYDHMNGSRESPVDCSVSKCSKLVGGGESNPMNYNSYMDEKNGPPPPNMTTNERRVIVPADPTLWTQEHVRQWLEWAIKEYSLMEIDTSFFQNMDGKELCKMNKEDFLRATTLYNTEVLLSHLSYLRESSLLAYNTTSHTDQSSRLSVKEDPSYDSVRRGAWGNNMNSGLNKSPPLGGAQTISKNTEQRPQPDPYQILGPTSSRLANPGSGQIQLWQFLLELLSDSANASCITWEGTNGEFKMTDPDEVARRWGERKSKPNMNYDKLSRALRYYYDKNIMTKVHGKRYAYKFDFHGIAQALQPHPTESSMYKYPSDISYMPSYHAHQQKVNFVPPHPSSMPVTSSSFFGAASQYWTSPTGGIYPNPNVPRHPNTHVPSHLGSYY
# Outline: (§1)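 A tag-only sample was pooled with DNA-barcoded human transcription factors that had been expressed in yeast as GST fusions and captured on glutathione beads. The pools were incubated for 30 min at room temperature with 200 nmole of a random double-stranded 16-mer DNA library in Tris/NaCl/DTT/glycerol buffer, then washed, crosslinked with 0.1% formaldehyde, proximity-ligated (BsaI/T4 ligase, 1 h, 37 °C), PCR-amplified and sequenced on an Illumina NextSeq500. Binding signal is each hexamer's read frequency for a factor divided by its frequency for the tag-only sample.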
# ELK1 = biological target: T2, ELK1 (Homo sapiens, UniProt P19419 1-428); conditions: protein: recombinant; tags: N-terminal GST; dsDNA, one strand shown
# T2 sequence: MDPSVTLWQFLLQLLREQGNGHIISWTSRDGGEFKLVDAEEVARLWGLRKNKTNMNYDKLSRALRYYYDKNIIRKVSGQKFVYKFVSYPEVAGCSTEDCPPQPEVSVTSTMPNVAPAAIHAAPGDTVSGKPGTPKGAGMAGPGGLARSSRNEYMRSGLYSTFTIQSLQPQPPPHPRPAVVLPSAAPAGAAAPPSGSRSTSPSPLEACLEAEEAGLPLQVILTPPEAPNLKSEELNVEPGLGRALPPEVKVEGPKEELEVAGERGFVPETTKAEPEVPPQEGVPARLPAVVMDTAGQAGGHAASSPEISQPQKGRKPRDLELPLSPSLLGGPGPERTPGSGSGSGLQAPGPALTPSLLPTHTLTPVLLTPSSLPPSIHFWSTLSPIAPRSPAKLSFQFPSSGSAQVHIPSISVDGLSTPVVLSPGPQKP
# Outline: as §1
# GABPA = biological target: T3, GABPA (Homo sapiens, UniProt Q06546 1-454); conditions: protein: recombinant; tags: N-terminal GST; dsDNA, one strand shown
# T3 sequence: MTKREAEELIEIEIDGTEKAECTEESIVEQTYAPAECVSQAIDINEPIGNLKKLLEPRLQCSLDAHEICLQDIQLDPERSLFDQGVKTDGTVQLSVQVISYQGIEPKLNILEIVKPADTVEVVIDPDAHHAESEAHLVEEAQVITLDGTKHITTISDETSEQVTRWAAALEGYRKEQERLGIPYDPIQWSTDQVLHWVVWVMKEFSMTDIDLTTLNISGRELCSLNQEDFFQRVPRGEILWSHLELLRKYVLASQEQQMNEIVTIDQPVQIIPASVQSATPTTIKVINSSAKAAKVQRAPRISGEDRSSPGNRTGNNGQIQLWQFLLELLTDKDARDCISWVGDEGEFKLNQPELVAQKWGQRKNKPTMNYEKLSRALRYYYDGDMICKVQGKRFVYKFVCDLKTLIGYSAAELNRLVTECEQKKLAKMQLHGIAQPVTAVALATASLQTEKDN
# Outline: as §1
# ERG = biological target: T4, ERG (Homo sapiens, UniProt P11308 1-479); conditions: protein: recombinant; tags: N-terminal GST; dsDNA, one strand shown
# T4 sequence: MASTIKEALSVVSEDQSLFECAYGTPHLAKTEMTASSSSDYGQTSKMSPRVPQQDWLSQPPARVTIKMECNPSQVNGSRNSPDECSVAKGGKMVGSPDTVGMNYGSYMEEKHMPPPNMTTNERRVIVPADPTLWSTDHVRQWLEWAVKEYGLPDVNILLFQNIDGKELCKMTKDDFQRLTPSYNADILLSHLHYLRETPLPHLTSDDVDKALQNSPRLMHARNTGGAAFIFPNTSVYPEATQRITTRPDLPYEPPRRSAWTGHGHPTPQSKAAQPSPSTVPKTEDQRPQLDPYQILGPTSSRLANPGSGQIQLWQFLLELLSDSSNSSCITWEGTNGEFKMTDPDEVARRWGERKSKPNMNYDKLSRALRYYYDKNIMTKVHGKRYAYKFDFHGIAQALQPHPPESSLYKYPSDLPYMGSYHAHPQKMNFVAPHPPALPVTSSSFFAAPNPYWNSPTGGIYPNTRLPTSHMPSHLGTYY
# Outline: as §1
# ELF1 = ELF1 (Homo sapiens, UniProt P32519 1-619); conditions: protein: recombinant; tags: N-terminal GST; dsDNA, one strand shown
# Outline: as §1
# EHF = biological target: T5, EHF (Homo sapiens, UniProt Q9NZC4 1-300); conditions: protein: recombinant; tags: N-terminal GST; dsDNA, one strand shown
# T5 sequence: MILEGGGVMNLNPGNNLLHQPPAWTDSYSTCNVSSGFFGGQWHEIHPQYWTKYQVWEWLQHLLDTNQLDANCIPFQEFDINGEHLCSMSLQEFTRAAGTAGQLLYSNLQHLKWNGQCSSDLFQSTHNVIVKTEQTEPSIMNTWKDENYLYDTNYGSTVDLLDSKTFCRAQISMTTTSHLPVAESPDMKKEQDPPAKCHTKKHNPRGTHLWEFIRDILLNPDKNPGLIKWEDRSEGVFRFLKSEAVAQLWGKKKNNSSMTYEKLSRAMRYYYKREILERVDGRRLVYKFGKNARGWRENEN
# Outline: as §1
# SPI1 = SPI1 (Homo sapiens, UniProt P17947 1-270); conditions: protein: recombinant; tags: N-terminal GST; dsDNA, one strand shown
# Outline: as §1
# SPIB = SPIB (Homo sapiens, UniProt Q01892 1-262); conditions: protein: recombinant; tags: N-terminal GST; dsDNA, one strand shown
# Outline: as §1
# ELK3 = biological target: T6, ELK3 (Homo sapiens, UniProt P41970 1-407); conditions: protein: recombinant; tags: N-terminal GST; dsDNA, one strand shown
# T6 sequence: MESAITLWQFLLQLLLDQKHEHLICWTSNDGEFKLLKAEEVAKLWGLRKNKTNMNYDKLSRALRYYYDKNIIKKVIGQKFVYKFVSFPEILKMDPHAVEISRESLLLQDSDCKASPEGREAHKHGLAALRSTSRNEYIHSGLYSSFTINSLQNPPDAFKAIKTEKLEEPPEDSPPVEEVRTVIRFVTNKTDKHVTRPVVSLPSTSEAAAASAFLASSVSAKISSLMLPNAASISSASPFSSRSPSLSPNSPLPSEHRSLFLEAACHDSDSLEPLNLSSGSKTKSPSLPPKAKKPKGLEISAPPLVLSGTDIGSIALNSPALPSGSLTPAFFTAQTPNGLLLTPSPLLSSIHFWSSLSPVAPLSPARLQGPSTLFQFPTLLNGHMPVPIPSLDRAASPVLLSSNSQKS
# Outline: as §1
# FEV = biological target: T7, FEV (Homo sapiens, UniProt Q99581 1-238); conditions: protein: recombinant; tags: N-terminal GST; dsDNA, one strand shown
# T7 sequence: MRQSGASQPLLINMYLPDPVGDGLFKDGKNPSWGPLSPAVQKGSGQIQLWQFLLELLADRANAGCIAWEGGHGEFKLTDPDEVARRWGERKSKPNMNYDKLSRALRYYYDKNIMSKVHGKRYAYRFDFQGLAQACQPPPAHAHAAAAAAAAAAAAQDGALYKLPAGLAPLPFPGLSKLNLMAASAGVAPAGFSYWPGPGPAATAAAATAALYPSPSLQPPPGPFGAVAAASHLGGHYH
# Outline: as §1
# ETV5 = ETV5 (Homo sapiens, UniProt P41161 1-510); conditions: protein: recombinant; tags: N-terminal GST; dsDNA, one strand shown
# Outline: as §1
# HSF1 = HSF1 (Homo sapiens, UniProt Q00613 1-529); conditions: protein: recombinant; tags: N-terminal GST; chain copies: 3; dsDNA, one strand shown
# Outline: as §1
# SPIC = biological target: T8, SPIC (Homo sapiens, UniProt Q8N5J4 1-248); conditions: protein: recombinant; tags: N-terminal GST; dsDNA, one strand shown
# T8 sequence: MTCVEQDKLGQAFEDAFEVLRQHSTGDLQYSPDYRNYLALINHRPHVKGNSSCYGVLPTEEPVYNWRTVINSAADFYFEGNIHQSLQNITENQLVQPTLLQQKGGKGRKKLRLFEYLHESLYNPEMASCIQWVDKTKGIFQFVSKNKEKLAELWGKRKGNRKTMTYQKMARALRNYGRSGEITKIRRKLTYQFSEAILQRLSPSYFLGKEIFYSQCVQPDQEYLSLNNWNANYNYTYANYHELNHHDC
# Outline: as §1
# ELF4 = ELF4 (Homo sapiens, UniProt Q99607 1-663); conditions: protein: recombinant; tags: N-terminal GST; dsDNA, one strand shown
# Outline: as §1
# ELK4 = biological target: T9, ELK4 (Homo sapiens, UniProt P28324-2 1-405); conditions: protein: recombinant; tags: N-terminal GST; dsDNA, one strand shown
# T9 sequence: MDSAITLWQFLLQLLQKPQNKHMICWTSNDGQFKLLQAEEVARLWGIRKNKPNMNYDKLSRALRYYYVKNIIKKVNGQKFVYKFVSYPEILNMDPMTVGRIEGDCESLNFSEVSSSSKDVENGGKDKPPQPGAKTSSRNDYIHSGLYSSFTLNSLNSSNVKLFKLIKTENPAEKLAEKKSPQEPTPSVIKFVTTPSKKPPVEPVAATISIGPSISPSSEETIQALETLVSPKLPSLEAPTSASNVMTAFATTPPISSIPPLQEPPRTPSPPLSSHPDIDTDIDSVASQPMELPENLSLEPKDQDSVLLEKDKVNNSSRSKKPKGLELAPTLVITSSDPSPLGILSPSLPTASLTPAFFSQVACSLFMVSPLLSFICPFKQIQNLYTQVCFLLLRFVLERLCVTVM
# Outline: as §1
# ETV2 = biological target: T10, ETV2 (Homo sapiens, UniProt O00321 1-342); conditions: protein: recombinant; tags: N-terminal GST; dsDNA, one strand shown
# T10 sequence: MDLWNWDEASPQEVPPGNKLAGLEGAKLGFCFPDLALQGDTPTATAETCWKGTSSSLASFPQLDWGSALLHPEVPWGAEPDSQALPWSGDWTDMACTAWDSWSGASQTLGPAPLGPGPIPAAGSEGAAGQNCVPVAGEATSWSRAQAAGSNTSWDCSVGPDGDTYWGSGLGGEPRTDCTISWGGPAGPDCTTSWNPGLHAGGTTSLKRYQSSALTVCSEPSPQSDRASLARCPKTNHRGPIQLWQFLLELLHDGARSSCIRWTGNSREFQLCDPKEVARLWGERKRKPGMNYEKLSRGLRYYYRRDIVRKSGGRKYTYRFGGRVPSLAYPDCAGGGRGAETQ
# Outline: as §1
# ELF3 = biological target: T11, ELF3 (Homo sapiens, UniProt P78545 1-371); conditions: protein: recombinant; tags: N-terminal GST; dsDNA, one strand shown
# T11 sequence: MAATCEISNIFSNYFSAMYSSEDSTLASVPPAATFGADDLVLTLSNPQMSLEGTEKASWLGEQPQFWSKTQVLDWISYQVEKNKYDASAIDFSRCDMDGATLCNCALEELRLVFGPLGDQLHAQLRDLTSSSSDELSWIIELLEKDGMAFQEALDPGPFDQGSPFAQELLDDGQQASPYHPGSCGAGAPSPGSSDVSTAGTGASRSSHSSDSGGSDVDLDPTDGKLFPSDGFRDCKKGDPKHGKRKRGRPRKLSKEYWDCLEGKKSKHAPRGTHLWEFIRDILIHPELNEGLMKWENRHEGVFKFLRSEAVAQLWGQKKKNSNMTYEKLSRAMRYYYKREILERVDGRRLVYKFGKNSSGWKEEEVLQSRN
# Outline: as §1
# CRX = CRX (Homo sapiens, UniProt O43186 1-299); conditions: protein: recombinant; tags: N-terminal GST; dsDNA, one strand shown
# Outline: as §1
# ETV1 = ETV1 (Homo sapiens, UniProt P50549 1-477); conditions: protein: recombinant; tags: N-terminal GST; dsDNA, one strand shown
# Outline: as §1
# Sequence of SPIB (Q01892 whole entry): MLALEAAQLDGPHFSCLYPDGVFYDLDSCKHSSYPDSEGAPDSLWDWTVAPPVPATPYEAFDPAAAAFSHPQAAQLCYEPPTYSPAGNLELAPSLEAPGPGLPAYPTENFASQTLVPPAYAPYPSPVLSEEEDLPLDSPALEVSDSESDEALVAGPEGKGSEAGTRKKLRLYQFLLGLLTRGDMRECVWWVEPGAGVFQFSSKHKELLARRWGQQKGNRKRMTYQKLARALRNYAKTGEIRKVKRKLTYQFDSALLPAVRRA
# Sequence of ELF1 (P32519 whole entry): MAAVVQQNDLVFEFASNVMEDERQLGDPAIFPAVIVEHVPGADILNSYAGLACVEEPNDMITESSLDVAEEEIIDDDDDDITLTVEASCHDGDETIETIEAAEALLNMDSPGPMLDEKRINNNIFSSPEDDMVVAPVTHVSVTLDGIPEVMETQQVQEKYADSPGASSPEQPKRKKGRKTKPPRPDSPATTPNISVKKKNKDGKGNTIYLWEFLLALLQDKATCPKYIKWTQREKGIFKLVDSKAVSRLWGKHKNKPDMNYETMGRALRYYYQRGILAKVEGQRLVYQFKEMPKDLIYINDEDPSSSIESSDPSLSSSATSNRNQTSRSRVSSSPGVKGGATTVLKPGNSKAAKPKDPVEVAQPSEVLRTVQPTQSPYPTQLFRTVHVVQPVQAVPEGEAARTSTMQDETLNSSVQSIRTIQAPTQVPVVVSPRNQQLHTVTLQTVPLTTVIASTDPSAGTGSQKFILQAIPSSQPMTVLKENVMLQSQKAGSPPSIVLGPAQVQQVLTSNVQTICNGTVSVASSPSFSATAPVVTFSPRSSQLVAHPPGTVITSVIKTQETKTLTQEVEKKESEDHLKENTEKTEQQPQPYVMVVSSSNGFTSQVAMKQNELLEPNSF
# Sequence of ETV5 (P41161 whole entry): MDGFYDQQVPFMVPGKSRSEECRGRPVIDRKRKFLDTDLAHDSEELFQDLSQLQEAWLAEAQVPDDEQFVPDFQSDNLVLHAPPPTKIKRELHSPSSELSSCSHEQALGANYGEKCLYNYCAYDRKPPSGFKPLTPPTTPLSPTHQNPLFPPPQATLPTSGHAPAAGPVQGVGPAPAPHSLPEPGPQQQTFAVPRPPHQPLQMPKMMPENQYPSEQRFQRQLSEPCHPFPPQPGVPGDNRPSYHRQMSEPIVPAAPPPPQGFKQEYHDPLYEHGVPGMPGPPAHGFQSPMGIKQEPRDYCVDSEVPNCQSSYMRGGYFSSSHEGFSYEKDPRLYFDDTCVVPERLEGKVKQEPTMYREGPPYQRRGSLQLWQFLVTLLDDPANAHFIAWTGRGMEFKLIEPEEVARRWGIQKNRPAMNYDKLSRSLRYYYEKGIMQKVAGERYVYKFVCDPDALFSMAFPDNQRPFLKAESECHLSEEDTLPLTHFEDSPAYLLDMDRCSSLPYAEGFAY
# Sequence of ETV1 (P50549 whole entry): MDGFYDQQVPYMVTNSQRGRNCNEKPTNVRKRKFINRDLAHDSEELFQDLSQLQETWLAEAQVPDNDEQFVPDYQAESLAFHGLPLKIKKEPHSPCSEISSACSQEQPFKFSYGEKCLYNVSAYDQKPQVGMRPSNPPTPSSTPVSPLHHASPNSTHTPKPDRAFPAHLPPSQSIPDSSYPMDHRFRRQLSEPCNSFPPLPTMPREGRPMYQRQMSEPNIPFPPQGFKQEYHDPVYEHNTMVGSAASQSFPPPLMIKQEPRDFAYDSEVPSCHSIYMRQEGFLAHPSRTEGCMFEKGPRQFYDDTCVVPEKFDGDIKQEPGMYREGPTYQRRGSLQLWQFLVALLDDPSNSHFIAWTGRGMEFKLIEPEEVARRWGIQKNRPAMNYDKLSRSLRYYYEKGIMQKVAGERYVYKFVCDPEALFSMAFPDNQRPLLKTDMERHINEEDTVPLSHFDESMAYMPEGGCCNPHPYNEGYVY
# Sequence of HSF1 (Q00613 whole entry): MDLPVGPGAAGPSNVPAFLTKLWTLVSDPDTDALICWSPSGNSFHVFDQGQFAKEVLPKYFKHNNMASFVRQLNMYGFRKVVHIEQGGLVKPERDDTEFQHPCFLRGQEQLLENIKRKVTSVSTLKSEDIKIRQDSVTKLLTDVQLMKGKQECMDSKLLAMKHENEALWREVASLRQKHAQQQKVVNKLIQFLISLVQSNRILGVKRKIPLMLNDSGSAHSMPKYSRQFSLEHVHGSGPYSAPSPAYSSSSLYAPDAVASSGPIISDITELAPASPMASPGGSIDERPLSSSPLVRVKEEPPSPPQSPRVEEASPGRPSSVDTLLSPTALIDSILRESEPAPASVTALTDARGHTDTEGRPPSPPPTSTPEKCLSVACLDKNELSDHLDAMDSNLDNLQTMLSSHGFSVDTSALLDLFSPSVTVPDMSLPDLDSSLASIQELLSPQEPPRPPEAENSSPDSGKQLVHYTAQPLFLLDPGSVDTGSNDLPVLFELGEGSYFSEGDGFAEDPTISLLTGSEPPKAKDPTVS
# Sequence of ELF4 (Q99607 whole entry): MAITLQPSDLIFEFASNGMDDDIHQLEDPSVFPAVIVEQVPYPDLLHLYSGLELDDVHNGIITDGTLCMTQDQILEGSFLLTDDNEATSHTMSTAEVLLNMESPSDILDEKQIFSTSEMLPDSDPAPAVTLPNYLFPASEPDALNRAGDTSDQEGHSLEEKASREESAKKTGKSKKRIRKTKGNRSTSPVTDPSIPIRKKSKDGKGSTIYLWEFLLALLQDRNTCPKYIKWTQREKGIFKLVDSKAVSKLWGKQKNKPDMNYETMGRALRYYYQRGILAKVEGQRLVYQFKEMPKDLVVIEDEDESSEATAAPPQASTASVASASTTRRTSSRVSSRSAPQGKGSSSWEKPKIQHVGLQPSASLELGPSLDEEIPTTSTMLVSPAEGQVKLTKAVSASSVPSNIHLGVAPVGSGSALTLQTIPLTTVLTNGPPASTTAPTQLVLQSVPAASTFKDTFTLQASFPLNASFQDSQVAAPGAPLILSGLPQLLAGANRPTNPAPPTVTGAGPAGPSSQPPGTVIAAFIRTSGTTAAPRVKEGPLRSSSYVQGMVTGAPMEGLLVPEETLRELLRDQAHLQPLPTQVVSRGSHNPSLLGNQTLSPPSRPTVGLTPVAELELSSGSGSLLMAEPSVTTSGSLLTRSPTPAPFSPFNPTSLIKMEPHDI
# Sequence of CRX (O43186 whole entry): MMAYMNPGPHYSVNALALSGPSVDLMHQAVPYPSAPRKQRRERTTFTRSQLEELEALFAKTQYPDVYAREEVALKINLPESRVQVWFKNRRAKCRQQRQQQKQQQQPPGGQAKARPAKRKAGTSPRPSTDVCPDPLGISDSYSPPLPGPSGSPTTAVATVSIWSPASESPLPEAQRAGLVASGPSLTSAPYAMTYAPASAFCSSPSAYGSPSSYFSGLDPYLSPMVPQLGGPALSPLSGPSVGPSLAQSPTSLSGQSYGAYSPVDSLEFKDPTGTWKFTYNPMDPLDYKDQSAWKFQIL
sequence,measurement,setting,value
TTTGAC,binding signal,FLI1,"1.57 fold enrichment (6-mer frequency, TF over GST control)"
same,binding signal,ELK1,"1.59 fold enrichment (6-mer frequency, TF over GST control)"
same,binding signal,GABPA,"1.55 fold enrichment (6-mer frequency, TF over GST control)"
same,binding signal,ERG,"1.45 fold enrichment (6-mer frequency, TF over GST control)"
same,binding signal,ELF1,"1.4 fold enrichment (6-mer frequency, TF over GST control)"
same,binding signal,EHF,"1.35 fold enrichment (6-mer frequency, TF over GST control)"
same,binding signal,SPI1,"1.34 fold enrichment (6-mer frequency, TF over GST control)"
same,binding signal,SPIB,"1.35 fold enrichment (6-mer frequency, TF over GST control)"
same,binding signal,ELK3,"1.34 fold enrichment (6-mer frequency, TF over GST control)"
same,binding signal,FEV,"1.37 fold enrichment (6-mer frequency, TF over GST control)"
same,binding signal,ETV5,"1.5 fold enrichment (6-mer frequency, TF over GST control)"
same,binding signal,HSF1,"1.35 fold enrichment (6-mer frequency, TF over GST control)"
same,binding signal,SPIC,"1.3 fold enrichment (6-mer frequency, TF over GST control)"
same,binding signal,ELF4,"1.47 fold enrichment (6-mer frequency, TF over GST control)"
same,binding signal,ELK4,"1.41 fold enrichment (6-mer frequency, TF over GST control)"
same,binding signal,ETV2,"1.5 fold enrichment (6-mer frequency, TF over GST control)"
same,binding signal,ELF3,"1.39 fold enrichment (6-mer frequency, TF over GST control)"
same,binding signal,CRX,"1.37 fold enrichment (6-mer frequency, TF over GST control)"
same,binding signal,ETV1,"1.42 fold enrichment (6-mer frequency, TF over GST control)"
